Assay results as given in PubChem BioAssay AID1159580 (chemical genetic matrix, 2015).
The campaign covered roughly 5,500 compounds. About 2,000 (36%) were called active. Roughly 18% stayed inconclusive and do not appear here. Cut-off read from the data, not from the text of the source: active = normalized growth mostly below about 0.91 (no sharp cut-off); inconclusive = no clear call, values can overlap the other calls; inactive = mostly above about 0.92. Some of the results follow.

Experiment: chemical genetic growth profiling, strain panel (AID 1159580);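 note: tested at 20 µM; growth read once vehicle control cultures reached saturation at 30 °C; 1 = growth at the plate median or of vehicle wells; lower values mean less growth of the strain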
Conditions: growth OD
[1] = S. cerevisiae deletion strains, locus YAL013W, strain DEP1, hits give low values
[2] = S. cerevisiae deletion strains, locus YDR150W, strain NUM1, hits give low values
[3] = S. cerevisiae deletion strains, locus YGR078C, strain PAC10, hits give low values
[4] = S. cerevisiae deletion strains, locus YGR229C, strain SMI1, hits give low values
[5] = S. cerevisiae deletion strains, locus YMR307W, strain GAS1, hits give low values
[6] = S. cerevisiae deletion strains, locus YNL128W, strain TEP1, hits give low values
[7] = S. cerevisiae deletion strains, locus YNL153C, strain GIM3, hits give low values
[8] = S. cerevisiae deletion strains, locus YNL322C, strain KRE1, hits give low values
[9] = S. cerevisiae deletion strains, locus YPL241C, strain CIN2, hits give low values

Measured: normalized growth

CC(=O)OC1CC(OC(C)=O)C2(C)C(CC(OC(C)=O)C3(C)C2CCC2(C)C(c4ccoc4)OC(=O)C4OC423)C1(C)C (stereo not drawn)
inactive: [1] 0.995 | S. cerevisiae deletion strains, locus YBR021W, strain FUR4, hits give low values 0.986 | S. cerevisiae deletion strains, locus YBR229C, strain ROT2, hits give low values 0.984 | S. cerevisiae deletion strains, locus YCL029C, strain bik1, hits give low values 0.984 | S. cerevisiae deletion strains, locus YDL035C, strain GPR1, hits give low values 0.97 | S. cerevisiae deletion strains, locus YDL074C, strain BRE1, hits give low values 1.03 | S. cerevisiae deletion strains, locus YDL101C, strain DUN1, hits give low values 0.978 | S. cerevisiae deletion strains, locus YDL134C, strain PPH21, hits give low values 1 | S. cerevisiae deletion strains, locus YDL185W, strain tfp1, hits give low values 0.986 | S. cerevisiae deletion strains, locus YDL192W, strain arf1, hits give low values 0.99 | S. cerevisiae deletion strains, locus YDR101C, strain arx1, hits give low values 0.981 | [2] 1 | S. cerevisiae deletion strains, locus YDR162C, strain NBP2, hits give low values 1.01 | S. cerevisiae deletion strains, locus YDR318W, strain mcm21, hits give low values 0.986 | S. cerevisiae deletion strains, locus YDR388W, hits give low values 0.988 | S. cerevisiae deletion strains, locus YDR502C, strain sam2, hits give low values 1 | S. cerevisiae deletion strains, locus YEL061C, strain CIN8, hits give low values 0.995 | S. cerevisiae deletion strains, locus YER110C, hits give low values 0.977 | S. cerevisiae deletion strains, locus YER155C, strain BEM2, hits give low values 0.976 | S. cerevisiae deletion strains, locus YER167W, strain BCK2, hits give low values 0.973 | S. cerevisiae deletion strains, locus YGL078C, strain dbp3, hits give low values 1 | S. cerevisiae deletion strains, locus YGL086W, strain mad1, hits give low values 0.99 | S. cerevisiae deletion strains, locus YGL248W, strain PDE1, hits give low values 1 | [3] 1.04 | S. cerevisiae deletion strains, locus YGR135W, strain pre9, hits give low values 1.02 | [4] 0.997 | S. cerevisiae deletion strains, locus YGR252W, strain gcn5, hits give low values 0.951 | S. cerevisiae deletion strains, locus YHR030C, strain SLT2, hits give low values 0.984 | S. cerevisiae deletion strains, locus YHR079C, strain IRE1 (second series), hits give low values 0.99 | S. cerevisiae deletion strains, locus YHR094C, strain hxt1, hits give low values 0.984 | S. cerevisiae deletion strains, locus YHR129C, strain ARP1, hits give low values 0.997 | S. cerevisiae deletion strains, locus YHR200W, strain rpn10, hits give low values 0.99 | S. cerevisiae deletion strains, locus YIL066C, strain RNR3, hits give low values 0.986 | S. cerevisiae deletion strains, locus YIL073C, strain SPO22, hits give low values 0.954 | S. cerevisiae deletion strains, locus YIL125W, strain kgd1, hits give low values 0.983 | S. cerevisiae deletion strains, locus YIR030C, strain dcg1, hits give low values 0.984 | S. cerevisiae deletion strains, locus YJL095W, strain BCK1, hits give low values 1.03 | S. cerevisiae deletion strains, locus YJL134W, strain LCB3, hits give low values 0.984 | S. cerevisiae deletion strains, locus YJL168C, strain set2, hits give low values 0.986 | S. cerevisiae deletion strains, locus YJL187C, strain SWE1 (second series), hits give low values 1.01 | S. cerevisiae deletion strains, locus YJR043C, strain POL32, hits give low values 0.98 | S. cerevisiae deletion strains, locus YJR075W, strain HOC1, hits give low values 1.01 | S. cerevisiae deletion strains, locus YKL009W, strain mrt4, hits give low values 0.971 | S. cerevisiae deletion strains, locus YKL068W, hits give low values 1 | S. cerevisiae deletion strains, locus YKL085W, strain MDH1 (second series), hits give low values 0.992 | S. cerevisiae deletion strains, locus YKL085W, strain MDH1, hits give low values 0.992 | S. cerevisiae deletion strains, locus YKL190W, strain CNB1, hits give low values 1 | S. cerevisiae deletion strains, locus YKR001C, strain vps1, hits give low values 1.01 | S. cerevisiae deletion strains, locus YLR039C, strain RIC1, hits give low values 0.929 | S. cerevisiae deletion strains, locus YLR058C, strain SHM2, hits give low values 0.984 | S. cerevisiae deletion strains, locus YLR102C, strain apc9, hits give low values 0.979 | S. cerevisiae deletion strains, locus YLR262C, strain YPT6, hits give low values 0.975 | S. cerevisiae deletion strains, locus YLR268W, strain sec22, hits give low values 1 | S. cerevisiae deletion strains, locus YLR330W, strain CHS5, hits give low values 0.989 | S. cerevisiae deletion strains, locus YLR342W, strain FKS1 (second series), hits give low values 0.941 | S. cerevisiae deletion strains, locus YLR371W, strain rom2, hits give low values 0.977 | S. cerevisiae deletion strains, locus YLR418C, strain cdc73, hits give low values 0.988 | S. cerevisiae deletion strains, locus YML016C, strain PPZ1, hits give low values 0.993 | S. cerevisiae deletion strains, locus YML032C, strain rad52, hits give low values 0.976 | S. cerevisiae deletion strains, locus YML124C, strain tub3, hits give low values 0.996 | S. cerevisiae deletion strains, locus YMR078C, strain ctf18, hits give low values 0.97 | S. cerevisiae deletion strains, locus YMR223W, strain ubp8, hits give low values 0.981 | S. cerevisiae deletion strains, locus YMR263W, strain SAP30, hits give low values 1.03 | [5] 0.909 | S. cerevisiae deletion strains, locus YNL067W, strain RPL9B, hits give low values 1.03 | [6] 0.995 | [7] 1.04 | S. cerevisiae deletion strains, locus YNL233W, strain BNI4, hits give low values 0.999 | S. cerevisiae deletion strains, locus YNL250W, strain rad50, hits give low values 0.974 | S. cerevisiae deletion strains, locus YNL271C, strain bni1, hits give low values 0.988 | S. cerevisiae deletion strains, locus YNL298W, strain CLA4, hits give low values 0.985 | S. cerevisiae deletion strains, locus YNL307C, strain MCK1, hits give low values 0.965 | [8] 0.986 | S. cerevisiae deletion strains, locus YNR052C, strain pop2, hits give low values 0.987 | S. cerevisiae deletion strains, locus YOL006C, strain TOP1, hits give low values 0.977 | S. cerevisiae deletion strains, locus YOL012C, strain htz1 1.14 | S. cerevisiae deletion strains, locus YOL147C, strain pex11, hits give low values 0.996 | S. cerevisiae deletion strains, locus YOR061W, strain CKA2, hits give low values 0.994 | S. cerevisiae deletion strains, locus YOR069W, strain VPS5, hits give low values 0.963 | S. cerevisiae deletion strains, locus YOR136W, strain idh2, hits give low values 0.981 | S. cerevisiae deletion strains, locus YOR144C, strain elg1, hits give low values 0.998 | S. cerevisiae deletion strains, locus YOR184W, strain ser1, hits give low values 0.959 | S. cerevisiae deletion strains, locus YOR316C, strain cot1, hits give low values 0.987 | S. cerevisiae deletion strains, locus YPL055C, strain LGE1, hits give low values 1.04 | [9] 0.994 | S. cerevisiae deletion strains, locus YPR119W, strain clb2, hits give low values 0.992 | S. cerevisiae deletion strains, locus YPR141C, strain kar3, hits give low values 0.985 | S. cerevisiae deletion strains, locus YPR163C, strain tif3, hits give low values 0.992 | S. cerevisiae deletion strains, locus YPR167C, strain met16, hits give low values 0.992 | S. cerevisiae deletion strains, strain wtn01, hits give low values 0.996 | S. cerevisiae strains, strain wild type, hits give low values 0.983

CC[C@H](CO)Nc1nc(NCc2ccccc2)c2ncn(C(C)C)c2n1
inactive: [1] 1.01 | S. cerevisiae deletion strains, locus YAL040C, strain CLN3, hits give low values 0.992 | S. cerevisiae deletion strains, locus YCL061C, strain MRC1 (second series), hits give low values 1 | [2] 0.992 | S. cerevisiae deletion strains, locus YDR363W, strain ESC2, hits give low values 0.991 | S. cerevisiae deletion strains, locus YER002W, strain NOP16, hits give low values 1.03 | [3] 0.995 | [4] 1.04 | [5] 0.967 | [6] 1.03 | [7] 1 | S. cerevisiae deletion strains, locus YNL175C, strain NOP13, hits give low values 1 | S. cerevisiae deletion strains, locus YNL197C, strain WHI3, hits give low values 1 | S. cerevisiae deletion strains, locus YNL224C, strain SQS1, hits give low values 1.01 | [8] 1.02 | S. cerevisiae deletion strains, locus YOR083W, strain WHI5 (second series), hits give low values 1.01 | [9] 0.997
